Measurements reported in PubChem BioAssay.
Active and inactive are the calls of the source. Unless noted, how the calls were made is not given here.

Experiments:
[1] = tested on: Wnt5a (protein binding on small-molecule microarray); experiment: small molecules binding Wnt5a protein – biophysical, small-molecule microarray, 635/667 nm fluorescence, primary screen (AID 1142); settings: 635 nm fluorescence, higher = more signal;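 further: fluorescence read at 667 nm with signal to noise per printed feature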
[2] = ATP-based viability of Huh7 replicon cells – cell-based, CellTiter-Glo luminescence, basal, 48 h, cytotoxicity control for HCV replication inhibitor project, primary screen (AID 1143); settings: higher = more signal, called active from +8 up or from −8 down;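 further: Huh7 hepatoma cells carrying a hepatitis C replication reporter with no stimulus; test concentration not given here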
[3] = Pseudomonas biofilm growth suppression – PAO1 strain, BacTiter-Glo luminescence, LB-PBS, primary screen (AID 1144); settings: P. aeruginosa PAO1 biofilm, 12 h, higher = more signal
[4] = basal CRE-LacZ reporter activity in PC12 – cell-based, unstimulated, primary screen (AID 1145); settings: no forskolin, luminescence, 4.5 h, higher = more signal, called active from +8 up or from −8 down
[5] = forskolin-driven CRE-LacZ activity in PC12 – cell-based, CRE-LacZ reporter, forskolin-stimulated, primary screen (AID 1146); settings: luminescence, 4.5 h, higher = more signal, called active from +8 up or from −8 down;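 further: PC12 cells with 6xCRE LacZ reporter stimulated by forskolin 10 µM; beta-galactosidase reporter signal reflecting CREB driven transcription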
[6] = molecular target: Streptavidin (Streptomyces avidinii) (UniProt P22629); experiment: compounds binding control protein streptavidin – biophysical, small-molecule microarray, 635/667 nm fluorescence, artefact control for SMM compound annotation, primary screen (AID 1147); settings: higher = more signal;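 further: signal reflects streptavidin binding to arrayed compounds as a control protein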
Chain of Streptavidin (Streptomyces avidinii) (P22629 whole entry, looked up): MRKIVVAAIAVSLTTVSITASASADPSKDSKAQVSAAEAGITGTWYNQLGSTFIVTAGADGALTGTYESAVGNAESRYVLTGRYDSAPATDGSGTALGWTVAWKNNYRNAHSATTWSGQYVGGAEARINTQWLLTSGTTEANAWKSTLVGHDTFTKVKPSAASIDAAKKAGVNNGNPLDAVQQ

[7] = probe aInhba binding on compound microarray – biochemical, small-molecule microarray, 635/667 nm fluorescence, primary screen (AID 1148); settings: higher = more signal;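 further: score merges 667nm spot fluorescence with signal-to-noise for antibody binding to printed compounds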
Torsin-1A (Homo sapiens) [8] = molecular target: Torsin-1A (Homo sapiens) (UniProt O14656); experiment: TOR1A wild-type binding on microarray – cell lysate, small-molecule microarray, lysate, 635/667 nm, primary screen (AID 1149); settings: COS7 hTOR1A-WT lysate, 635 nm fluorescence, higher = more signal
Chain of Torsin-1A (Homo sapiens) (O14656 whole entry, looked up): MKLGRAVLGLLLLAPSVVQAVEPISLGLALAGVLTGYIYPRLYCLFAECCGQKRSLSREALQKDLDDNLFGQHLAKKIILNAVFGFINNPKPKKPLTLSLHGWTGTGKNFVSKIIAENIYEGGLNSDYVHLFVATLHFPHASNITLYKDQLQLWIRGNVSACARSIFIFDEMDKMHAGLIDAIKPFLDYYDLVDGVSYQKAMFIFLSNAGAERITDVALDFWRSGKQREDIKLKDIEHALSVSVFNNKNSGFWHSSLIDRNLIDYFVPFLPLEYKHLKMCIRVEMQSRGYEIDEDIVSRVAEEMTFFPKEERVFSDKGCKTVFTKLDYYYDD

Torsin-1A (Homo sapiens) [9] = molecular target: Torsin-1A (Homo sapiens) (UniProt O14656); experiment: torsin A mutant lysate binding on microarrays – cell lysate, small-molecule microarray, COS7 lysate, 635/667 nm fluorescence, primary screen (AID 1150); settings: COS7 hTOR1A mutant lysate, 635 nm fluorescence, higher = more signal;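 further: score pools 667 nm emission and signal to noise measuring lysate protein binding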
[10] = tested on: Sonic hedgehog protein (Shh); experiment: Sonic hedgehog microarray binding compounds – biochemical, small-molecule microarray, 635/667 nm fluorescence, primary screen (AID 1151); settings: 635 nm fluorescence, higher = more signal;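 further: Shh protein binding to compounds spotted on small-molecule microarray slides; score combines spot fluorescence intensity with signal-to-noise across triplicate slides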
[11] = optical density shifts of acrAB sulA E. coli – strain DRC41, OD650, 48 h, E. coli filamentation inducer project, primary screen (AID 1152); settings: higher = more signal, called active from +8 up or from −8 down;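 further: E. coli MC1000 strain DRC41 lacking acrAB efflux pump and sulA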
[12] = probe aLefty1 binding on compound microarray – biochemical, small-molecule microarray, 635/667 nm fluorescence, primary screen (AID 1153); settings: higher = more signal;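 further: score merges spot fluorescence with signal-to-noise ratio from the scanned slide images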
[13] = plasmodial surface anion channel blockers, osmotic lysis – cell-based, P. falciparum Indochina, OD700, 1 h, primary screen (AID 1154); settings: P. falciparum Indochina infected RBC osmotic lysis, higher = more signal, called active from +8 up or from −8 down
[14] = plasmodial surface anion channel blockers, osmotic lysis – cell-based, P. falciparum Indochina, OD700, 2 h, primary screen (AID 1155);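 further: lysis reports solute entry through the parasite surface anion channel PSAC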; settings: P. falciparum Indochina infected erythrocytes, higher = more signal, called active from +8 up or from −8 down
[15] = changes in parasitized red cell lysis, either direction – P. falciparum Indochina, OD700, 3 h, PSAC antagonist project, primary screen (AID 1156); settings: P. falciparum-infected erythrocytes, osmotic lysis, higher = more signal, called active from +8 up or from −8 down
[16] = plasmodial surface anion channel blockers, osmotic lysis – cell-based, P. falciparum Indochina, OD700, 18 h, primary screen (AID 1157); settings: P. falciparum Indochina infected erythrocytes, osmotic lysis OD700, 18 h; higher = more signal, called active from +8 up or from −8 down
[17] = S6 kinase pathway phospho-S6 level changes – cell-based, A549, cytoblot, luminescence, serum-stimulated, primary screen (AID 1158); settings: 5 h, higher = more signal;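 further: serum-stimulated A549 lung adenocarcinoma cells; signal is phosphorylated S6 detected by cytoblot immunostaining with HRP secondary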
[18] = molecular target: NADPH oxidase 2 (Homo sapiens) (UniProt P04839); experiment: compounds shifting NOX2 Amplex Red fluorescence – cell-based, HEK293-NOX2, PMA-stimulated, NOX inhibitor project, primary screen (AID 1159); settings: 45 min, higher = more signal, called active from +8 up or from −8 down; further: test concentration not given here
Chain of NADPH oxidase 2 (Homo sapiens) (P04839 whole entry, looked up): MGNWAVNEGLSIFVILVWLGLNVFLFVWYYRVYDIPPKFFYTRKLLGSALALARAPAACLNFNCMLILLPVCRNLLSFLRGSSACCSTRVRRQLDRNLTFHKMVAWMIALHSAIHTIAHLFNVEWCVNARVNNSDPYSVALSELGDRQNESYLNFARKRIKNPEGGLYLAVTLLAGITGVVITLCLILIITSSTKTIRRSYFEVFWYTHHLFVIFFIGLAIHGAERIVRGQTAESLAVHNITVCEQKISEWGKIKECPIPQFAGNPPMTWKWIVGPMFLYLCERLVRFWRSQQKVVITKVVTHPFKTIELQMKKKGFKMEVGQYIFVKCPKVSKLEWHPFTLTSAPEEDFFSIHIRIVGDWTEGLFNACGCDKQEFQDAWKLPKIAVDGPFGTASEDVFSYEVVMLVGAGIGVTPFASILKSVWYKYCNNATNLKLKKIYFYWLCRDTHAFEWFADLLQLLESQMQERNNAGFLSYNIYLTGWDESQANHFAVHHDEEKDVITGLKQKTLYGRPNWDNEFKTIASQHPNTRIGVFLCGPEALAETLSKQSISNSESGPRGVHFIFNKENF

[19] = molecular target: NADPH oxidase 4 (Homo sapiens) (UniProt Q9NPH5); experiment: compounds shifting NOX4 Amplex Red fluorescence – cell-based, HEK293-NOX4, tetracycline-induced, NOX inhibitor project, primary screen (AID 1160); settings: HEK293-NOX4, Amplex Red H2O2 fluorescence, 45 min; higher = more signal, called active from +8 up or from −8 down
Chain of NADPH oxidase 4 (Homo sapiens) (Q9NPH5 whole entry, looked up): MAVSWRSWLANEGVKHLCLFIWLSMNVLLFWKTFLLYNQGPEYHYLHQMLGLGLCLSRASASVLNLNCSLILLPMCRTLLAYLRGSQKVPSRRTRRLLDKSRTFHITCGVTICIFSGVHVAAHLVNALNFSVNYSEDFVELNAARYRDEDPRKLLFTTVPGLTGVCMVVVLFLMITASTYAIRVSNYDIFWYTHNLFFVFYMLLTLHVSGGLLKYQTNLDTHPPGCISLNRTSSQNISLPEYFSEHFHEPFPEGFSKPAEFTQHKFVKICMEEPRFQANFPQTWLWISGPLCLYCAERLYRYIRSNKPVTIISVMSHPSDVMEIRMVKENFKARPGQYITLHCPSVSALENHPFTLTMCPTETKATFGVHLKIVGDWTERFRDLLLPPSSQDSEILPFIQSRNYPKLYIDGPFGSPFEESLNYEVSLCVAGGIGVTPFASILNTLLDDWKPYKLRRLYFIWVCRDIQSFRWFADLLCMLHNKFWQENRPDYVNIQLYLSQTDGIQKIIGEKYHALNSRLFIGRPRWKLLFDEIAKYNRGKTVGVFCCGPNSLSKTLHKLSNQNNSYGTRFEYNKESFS

[20] = molecular target: NADPH oxidase 5 (Homo sapiens) (UniProt Q96PH1); experiment: compounds shifting NOX5 Amplex Red fluorescence – cell-based, HEK293-NOX5, NOX inhibitor project, primary screen (AID 1161); settings: HEK293-NOX5, ionomycin, 45 min, higher = more signal
Chain of NADPH oxidase 5 (Homo sapiens) (Q96PH1 whole entry, looked up): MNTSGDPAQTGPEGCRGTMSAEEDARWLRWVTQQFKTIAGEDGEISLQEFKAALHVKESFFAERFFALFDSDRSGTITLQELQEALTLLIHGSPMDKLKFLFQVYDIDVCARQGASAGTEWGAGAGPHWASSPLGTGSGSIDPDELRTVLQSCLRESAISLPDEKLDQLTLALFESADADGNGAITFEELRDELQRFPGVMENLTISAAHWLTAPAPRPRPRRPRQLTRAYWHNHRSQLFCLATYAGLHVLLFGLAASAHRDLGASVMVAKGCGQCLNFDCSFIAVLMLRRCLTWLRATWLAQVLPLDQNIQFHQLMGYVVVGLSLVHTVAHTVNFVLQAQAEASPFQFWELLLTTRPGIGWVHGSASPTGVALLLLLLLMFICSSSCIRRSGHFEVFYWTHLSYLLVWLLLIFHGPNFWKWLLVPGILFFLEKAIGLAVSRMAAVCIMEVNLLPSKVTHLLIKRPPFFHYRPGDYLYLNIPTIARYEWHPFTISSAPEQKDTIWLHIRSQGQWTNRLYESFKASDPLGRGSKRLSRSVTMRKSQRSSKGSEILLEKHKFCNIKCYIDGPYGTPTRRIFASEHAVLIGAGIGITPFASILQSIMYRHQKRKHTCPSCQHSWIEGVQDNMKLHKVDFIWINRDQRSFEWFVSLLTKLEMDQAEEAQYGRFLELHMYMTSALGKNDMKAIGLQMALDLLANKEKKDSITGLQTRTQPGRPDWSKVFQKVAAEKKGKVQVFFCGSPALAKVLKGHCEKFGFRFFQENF

Structure (SMILES)	composite z-score [1]	z-score [2]	z-score [3]	z-score [4]	z-score [5]	composite z-score [6]	composite z-score [7]	composite z-score (Torsin-1A (Homo sapiens) [8])	composite z-score (Torsin-1A (Homo sapiens) [9])	composite z-score [10]	z-score [11]	composite z-score [12]	z-score [13]	z-score [14]	z-score [15]	z-score [16]	z-score [17]	z-score [18]	z-score [19]	z-score [20]
O=C1C2C=CC(C(O)c3ccc(B(O)O)cc3)N(Nc3ccc([N+](=O)[O-])cc3)C2C(=O)N1c1ccccc1 (stereo not given)	0.263	-0.307 (inactive)	-0.0903 (inactive)	-1.07 (inactive)	-2.26 (inactive)	0.759	0.0785	0.363	0.286	0.221	-1.07 (inactive)	0.363	2.01 (inactive)	1.21 (inactive)	0.136 (inactive)	0.606 (inactive)	-0.537	-1.73 (inactive)	-0.374 (inactive)	-3.79
O=C1C2C=CC(C(O)c3cccc4ccccc34)N(n3cnnc3)C2C(=O)N1Cc1ccccc1 (stereo not given)	1.24	0.251 (inactive)	0.878 (inactive)	0.425 (inactive)	0.972 (inactive)	0.225	1.28	0.104	-0.0432	0.177	-1.53 (inactive)	1.69	-0.0851 (inactive)	0.327 (inactive)	0.282 (inactive)	0.339 (inactive)	-0.711	-0.154 (inactive)	0.0285 (inactive)	-0.879
O=C1C2C=CC(C(O)c3ccc(Br)cc3)N(n3cnnc3)C2C(=O)N1Cc1ccccc1 (stereo not given)	0.175	0.245 (inactive)	0.913 (inactive)	0.127 (inactive)	1.03 (inactive)	1.27	-0.0375	0.489	1.05	0.232	-2.21 (inactive)	0.152	0.922 (inactive)	1.16 (inactive)	0.107 (inactive)	0.756 (inactive)	-0.738	0.101 (inactive)	2.59 (inactive)	0.964
CC(=O)N1Cc2ccccc2C[C@@]2(N=C(c3ccc(OCCCO)cc3)O[C@H]2c2ccccc2)C1=O	0.604	-4.03 (inactive)	-0.519 (inactive)	1.53 (inactive)	-0.634 (inactive)	0.326	0.482	0.513	1.17	1.69	1.6 (inactive)	1.29	24.1 (active)	8.42 (active)	2.76 (inactive)	0.944 (inactive)	2.14	-4.15 (inactive)	0.144 (inactive)	-2.86
CN1C(=O)C2C=CC(C(O)c3ccccc3)N(NC(=O)OC(C)(C)C)C2C1=O (stereo not given)	0.126	0.413 (inactive)	0.316 (inactive)	0.443 (inactive)	0.955 (inactive)	0.134	-0.128	-0.365	0.0838	-0.582	-1.18 (inactive)	0.199	-0.0278 (inactive)	0.519 (inactive)	0.303 (inactive)	1.25 (inactive)	-1.04	-1.08 (inactive)	-0.302 (inactive)	-1.87
[N-]=[N+]=NCc1ccccc1C[C@@]1(C(=O)NCc2ccccc2)N=C(c2ccc(OCCCO)cc2)O[C@@H]1c1ccccc1CN=[N+]=[N-]	0.262	-3.35 (inactive)	0.503 (inactive)	0.297 (inactive)	0.448 (inactive)	1.19	0.406	0.327	0.367	-0.603	0.561 (inactive)	0.7	26.1 (active)	15.3 (active)	1.58 (inactive)	1.87 (inactive)	-0.633	-1.03 (inactive)	-0.17 (inactive)	-0.353
Cc1cccc(/C=C/C=O)c1	-0.0267	0.585 (inactive)	0.16 (inactive)	0.0924 (inactive)	-0.0647 (inactive)	1.04	-0.0963	-0.782	-0.295	0.0638	0.595 (inactive)	-0.0479	0.118 (inactive)	-0.557 (inactive)	0.565 (inactive)	-0.212 (inactive)	-0.57	-0.0862 (inactive)	0.0658 (inactive)	1.56
Cc1ccc(N2C(=O)c3ccccc3[C@](C)(C(=O)NCCN3CCOCC3)[C@@H]2c2ccc(CO)cc2)nc1	-0.538	-0.28 (inactive)	-0.398 (inactive)	-0.258 (inactive)	-0.37 (inactive)	-0.932	-0.211	-2.51	-1.62	0.465	-0.285 (inactive)	-0.229	1.12 (inactive)	0.645 (inactive)	2.69 (inactive)	0.178 (inactive)	-0.113	1.86 (inactive)	0.236 (inactive)	0.286
O=C1O[C@H](c2ccccc2)[C@H](c2ccccc2)N2[C@H]1[C@@H](C(=O)NC[C@H](O)c1ccccc1)[C@]1(C(=O)Nc3ccc(C#CC4=CCCCC4)cc31)[C@H]2c1ccc(O)cc1	0.688	-5.36 (inactive)	-0.354 (inactive)	-0.602 (inactive)	-0.912 (inactive)	0.758	0.121	0.769	1.08	1.51	1.8 (inactive)	-0.0418	1.35 (inactive)	0.393 (inactive)	-0.693 (inactive)	-0.521 (inactive)	1.98	2.08 (inactive)	0.754 (inactive)	-0.0561
COCCOC(=O)N1C(=O)[C@@]2(c3cc(C#Cc4ccc(OC)cc4)ccc31)[C@H](C(N)=O)[C@H]1C(=O)O[C@H](c3ccccc3)[C@H](c3ccccc3)N1[C@@H]2c1ccc(O)cc1	0.115	-4.24 (inactive)	0.0989 (inactive)	0.0776 (inactive)	-0.844 (inactive)	-1.23	0.295	-1.2	-1.29	-0.692	1.52 (inactive)	0.649	0.429 (inactive)	-0.359 (inactive)	-0.939 (inactive)	-1.13 (inactive)	2.93	-0.0615 (inactive)	0.893 (inactive)	0.128
COCCOC(=O)N1C(=O)[C@@]2(c3cc(C#CCC(C(=O)OC)C(=O)OC)ccc31)[C@H](c1ccccc1OCCO)N1[C@H](c3ccccc3)[C@H](c3ccccc3)OC(=O)[C@H]1[C@@H]2C(=O)Nc1nc2ccccc2s1	0.964	-2.67 (inactive)	-1.9 (inactive)	-0.375 (inactive)	-0.705 (inactive)	0.129	0.135	0.983	1.08	1.49	4.44 (inactive)	0.437	11.7 (active)	1.48 (inactive)	0.444 (inactive)	-0.734 (inactive)	3.72	1.18 (inactive)	1.19 (inactive)	-0.494
CN(C)CCCCCCNC(=O)[C@@H]1C[C@@H]2C(=O)N[C@@H](Cc3ccccc3)C(=O)N2[C@@H]1c1cccc(OCCO)c1	0.154	0.59 (inactive)	0.0305 (inactive)	-0.122 (inactive)	-1.29 (inactive)	0.0978	-0.0209	1.15	0.885	1.28	0.392 (inactive)	0.073	3.81 (inactive)	0.415 (inactive)	0.407 (inactive)	0.154 (inactive)	-0.243	1.08 (inactive)	1.4 (inactive)	1.4
COc1ccc([Si](C)(C)[C@@H]2[C@@H](CCn3cc([C@H](O)c4ccccc4)nn3)O[C@]3(C(=O)N(C)c4ccccc43)[C@H]2C)cc1	0.0302	-3.85 (inactive)	0.317 (inactive)	1.72 (inactive)	-1.26 (inactive)	-0.0794	-0.0465	-0.507	-0.0593	-0.103	-0.702 (inactive)	-0.101	4.2 (inactive)	0.579 (inactive)	1.51 (inactive)	0.325 (inactive)	0.416	1.62 (inactive)	0.689 (inactive)	-1.55
CN(C)CCCC[C@@H]1NC(=O)[C@@H]2C[C@H](C(=O)NCc3ccc(F)cc3)[C@H](c3cccc(OCCO)c3)N2C1=O	0.584	-0.267 (inactive)	-0.824 (inactive)	0.423 (inactive)	-1.18 (inactive)	-0.0899	0.374	1.27	1.12	2.06	-0.179 (inactive)	0.19	5.87 (inactive)	0.995 (inactive)	-1.39 (inactive)	0.546 (inactive)	0.612	1.85 (inactive)	1.37 (inactive)	1.55
COc1ccc([Si](C)(C)[C@H]2[C@H](CC(=O)N3Cc4ccccc4C[C@H]3CO)O[C@@]3(C(=O)N(Cc4cccc(I)c4)c4ccccc43)[C@@H]2C)cc1	0.378	-4.1 (inactive)	-0.194 (inactive)	5.99 (inactive)	-0.919 (inactive)	0.795	-0.0102	3.09	2.17	2.15	0.232 (inactive)	0.0233	6.74 (inactive)	1.38 (inactive)	2.14 (inactive)	1.19 (inactive)	0.452	-1.36 (inactive)	-0.348 (inactive)	-2.55
COc1ccc([Si](C)(C)[C@@H]2[C@@H](CCO)O[C@]3(C(=O)N(Cc4ccc(N5C(=O)c6cccc7cccc5c67)cc4)c4ccccc43)[C@H]2C)cc1	-0.404	-6.09 (inactive)	-0.0686 (inactive)	4.11 (inactive)	0.201 (inactive)	-0.376	-0.0791	-0.565	-0.535	0.0554	0.317 (inactive)	0.0355	3.28 (inactive)	3.22 (inactive)	0.146 (inactive)	2.22 (inactive)	-0.511	0.806 (inactive)	0.417 (inactive)	2.96
[N-]=[N+]=NCc1ccccc1C[C@]1(C(=O)NCC(O)CO)COC(c2ccc(OCCCO)cc2)=N1 (stereo not given in full)	0.956	-1.57 (inactive)	0.305 (inactive)	1.12 (inactive)	-1.08 (inactive)	1.43	0.435	0.842	2.3	-1.03	0.896 (inactive)	0.746	24.8 (active)	10.2 (active)	3.96 (inactive)	0.91 (inactive)	-0.0894	-2.99 (inactive)	-0.28 (inactive)	-2.11
